Screens deposited in PubChem by National Center for Advancing Translational Sciences (NCATS).
PI4K2A inh: blocks human PI4K2A kinase activity. activity change, negative = inhibition, % at 76.9 µM. actives 0.13% (n = 420,000). Q9BTU6. purified PI4K2A, ADP-Glo luminescence, 1 h; stronger effect = lower value; in the data active means activity change below about -50%; inconclusive means mostly about -30% to -49%;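 further: -100% = wells without enzyme as full effect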
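ADP-Glo luminescence measured ADP generated by PI4K2A enzyme (4 ug/mL before mixing) with 1.2 mM PI substrate (pre-mix) and 300 microM ATP (pre-mix). Tris pH7.5 buffer with MgCl2, Triton X-100; 1 h reaction at ambient temperature.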
Akt phos inh: Akt phosphorylation inhibition; Neuro2A IGF-stimulated pAkt S473 HTRF, 20 min; stronger effect = lower value; activity change, % for hits at 50 µM; actives 0.32% (n = 360,000); in the data active means activity change below about -80%; inconclusive means mostly about -51% to -80%
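Single-point screen (50 µM final compound) in Neuro2A cells stimulated 20 min with 6 nM IGF at 37 deg C. After lysis, Ser473-phosphorylated Akt read by HTRF (ex 330 nm, em 615/665 nm) as the 665/615 ratio.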
Six1-Eya2 blk: blocks human Six1 binding to Eya2; AlphaScreen GST-Six1/His-Eya2 binding, biochemical; stronger effect = lower value; Q15475+O00167; AID 651725; activity change, % (test concentration not listed); actives 0.56% (n = 360,000)
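Homogeneous AlphaScreen proximity assay pairing GST-Six1 with His-tagged Eya2 (added as 5X mix: 250 nM and 500 nM) in 50 mM Tris pH 8.0, 300 mM NaCl, 1 mM TCEP. Glutathione donor and nickel acceptor beads; 1 h, 37 °C, dark.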
PI5P4K alpha inh: blocks human PI5P4K alpha kinase activity. PI5P4Kalpha enzyme, ADP-Glo luminescence, 60 min; stronger effect = lower value. max response, %. actives 1.2% (n = 330,000); active means max response of -50% or lower; inconclusive means between -30% and -50%; inactive means -30% or higher; further: value at the top dose of about 77 µM
Target sequence (P48426 whole entry, looked up): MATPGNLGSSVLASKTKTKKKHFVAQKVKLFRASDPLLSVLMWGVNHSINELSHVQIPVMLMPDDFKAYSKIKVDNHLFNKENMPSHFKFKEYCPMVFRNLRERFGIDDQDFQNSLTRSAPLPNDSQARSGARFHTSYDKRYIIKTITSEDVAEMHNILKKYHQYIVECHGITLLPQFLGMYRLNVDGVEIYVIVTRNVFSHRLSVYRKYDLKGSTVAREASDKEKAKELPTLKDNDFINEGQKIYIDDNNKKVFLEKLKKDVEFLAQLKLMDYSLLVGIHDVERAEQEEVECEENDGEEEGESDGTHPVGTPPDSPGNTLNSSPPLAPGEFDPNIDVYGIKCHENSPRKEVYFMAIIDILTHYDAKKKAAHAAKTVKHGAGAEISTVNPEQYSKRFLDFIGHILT
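Enzyme plus substrate dispensed, test compounds pinned in, then ATP (5 microM final) added. After 60 min at RT, ADP-Glo reagent 1 for 45 min and reagent 2 for 30 min preceded luminescence imaging.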
CtBP-E1A inh: blocks the CtBP interaction with E1A | activity change, % (concentration not given with the values) | actives 0.49% (n = 340,000) | AlphaScreen GST-E1A/His-CtBP binding, 1536-well; stronger effect = lower value
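Homogeneous bead-based format: GST-tagged E1A captured on glutathione donor beads, His-tagged CtBP on nickel acceptor beads; compounds precede bead addition by 2 h at 37 °C.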
Active calls of the source: *. Shown are actives, neighbours in structure and some others; about 1.8% of the full set was active somewhere. Unless noted, no stated cut-off is given here; in the data, active means activity change below about -65%; inconclusive means mostly about -30% to -63%; inactive means weaker than that. Unless noted, on the % scale 0 is the no-effect control and ±100 the full control effect.

Results for c1ccc(C2=Nn3c(nnc3-c3cccnc3)SC2)cc1 ?
PI4K2A inh: -7; Akt phos inh: inactive; Six1-Eya2 blk: -12; CtBP-E1A inh: -14

What do the screens show for `CCCCN=C1NN=C(c2ccc3c(c2)OCCO3)CS1`?
PI4K2A inh: -1; Akt phos inh: inactive; Six1-Eya2 blk: -28; PI5P4K alpha inh: -2; CtBP-E1A inh: -4

Results for COc1ccc(C(=O)COC(=O)CCn2c(C)csc2=O)c(OC)c1 ?
PI4K2A inh: -11; Akt phos inh: inactive; Six1-Eya2 blk: -5; PI5P4K alpha inh: -65*; CtBP-E1A inh: 4

What do the screens show for `O=C1CC(NNC(=O)c2ccc(Br)cc2)C(=O)N1` (configuration not stated)?
PI4K2A inh: 4; Akt phos inh: inactive; Six1-Eya2 blk: -2; PI5P4K alpha inh: 0; CtBP-E1A inh: 0

Results for CC1CCN(S(=O)(=O)c2ccc(Oc3ccc([N+](=O)[O-])cc3)cc2)CC1 ?
PI4K2A inh: 10; Akt phos inh: -81%*; Six1-Eya2 blk: -16; CtBP-E1A inh: -22

What do the screens show for `Cc1c(O)cc2c(c1O)C(=O)CC(c1ccc(O)cc1)O2` (configuration not stated)?
PI4K2A inh: inconclusive; Akt phos inh: inactive; Six1-Eya2 blk: -28; PI5P4K alpha inh: -80*; CtBP-E1A inh: 4

What do the screens show for `CS(=O)(=O)c1ccc2nc(NC(=O)c3ccc(Cl)cc3)sc2c1`?
PI4K2A inh: 0; Akt phos inh: inactive; Six1-Eya2 blk: 2; PI5P4K alpha inh: 0; CtBP-E1A inh: 9

How did CCOC(=O)c1c2c(n(Cc3ccccc3)c1C)C(=O)C(=O)c1ccccc1-2 do in these assays?
PI4K2A inh: inconclusive; Akt phos inh: inactive; Six1-Eya2 blk: inconclusive; PI5P4K alpha inh: 14; CtBP-E1A inh: -79*

How did N#C/C(=C\c1cc(O)c(O)c(O)c1)C(N)=O do in these assays?
PI4K2A inh: -9; Akt phos inh: inactive; Six1-Eya2 blk: -22; PI5P4K alpha inh: -76*

What do the screens show for `CC1(C)Cc2c(C#N)c(N3CCN(C(=O)c4ccccc4Cl)CC3)nc(-c3ccco3)c2CS1`?
PI4K2A inh: -53*; Akt phos inh: inactive; Six1-Eya2 blk: -14; PI5P4K alpha inh: -85*; CtBP-E1A inh: 10

Results for CCCCCOc1ccc(C2C(C(=O)c3ccc(C)o3)=C(O)C(=O)N2c2cc(C)on2)cc1 (configuration not stated) ?
PI4K2A inh: -2; Akt phos inh: inactive; Six1-Eya2 blk: -12; PI5P4K alpha inh: -55*; CtBP-E1A inh: -6

Results for COc1cccc(/C=C/C(=O)OCC(=O)Nc2cccc(S(=O)(=O)NC3=NCCCCC3)c2)c1 ?
PI4K2A inh: -14; Akt phos inh: inactive; Six1-Eya2 blk: -17; PI5P4K alpha inh: 5; CtBP-E1A inh: -76*

What do the screens show for `Cc1ccc(OCCc2csc(N)n2)cc1`?
PI4K2A inh: -14; Akt phos inh: inactive; Six1-Eya2 blk: -1; PI5P4K alpha inh: 3; CtBP-E1A inh: -24

What do the screens show for `Nc1nc2ccc(C(=O)NC3CCCCC3)cc2s1`?
PI4K2A inh: 8; Akt phos inh: inactive; Six1-Eya2 blk: -10; PI5P4K alpha inh: -4; CtBP-E1A inh: -15

How did CSc1ncccc1C(=O)NNC(=O)c1csc(N2CCOCC2)n1 do in these assays?
PI4K2A inh: 1; Akt phos inh: inactive; Six1-Eya2 blk: 9; PI5P4K alpha inh: 2; CtBP-E1A inh: -24

Results for CCC(=O)c1cn(CC(=O)NCc2ccco2)c2ccccc12 ?
PI4K2A inh: 0; Akt phos inh: inactive; Six1-Eya2 blk: 5; PI5P4K alpha inh: 0; CtBP-E1A inh: 2

How did O=C(/C=C/c1ccccc1)Oc1cccc2cccnc12 do in these assays?
PI4K2A inh: 1; Akt phos inh: inactive; Six1-Eya2 blk: -73*; PI5P4K alpha inh: 2

Results for O=c1[nH]c2ccc(Cl)cc2c(-c2ccccc2)c1N1CCOCC1 ?
PI4K2A inh: -5; Akt phos inh: inactive; Six1-Eya2 blk: 12; PI5P4K alpha inh: 0; CtBP-E1A inh: -24

What do the screens show for `COc1cccc(CN(C)Cc2cc(=O)oc3cc(O)c(Cl)cc23)c1`?
PI4K2A inh: -7; Akt phos inh: inactive; Six1-Eya2 blk: 13; PI5P4K alpha inh: -78*
